Reference: PubChem BioAssay (NCI)
The panel holds about 79,000 compounds, 15% with a hit somewhere; the sample as a whole holds those more often. Values without a mark were called inactive. No stated cut-off is given here; in the data, active means growth inhibition above about 70%; inactive means the rest. Where a SMILES comes first, the peptide text is derived from it. The star is where a group is joined. Cbz = O=C(OCc1ccccc1)*; OBn = c1ccc(CO*)cc1

Test: NCI Yeast Anticancer Drug Screen. Data for the cln2 rad14 strain (AID 165);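 further: 0% = growth equal to vehicle treated cultures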
Details: S. cerevisiae cln2 rad14 strain, at 50.0 µM, active compounds read high
Procedure, shortened: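 Strain: cln2 rad14 yeast, altered in cell cycle control and DNA damage repair. Read-out: growth inhibition vs vehicle.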

SMILES	growth inhibition
CC12CCC(/C(=C/N(O)/C=C3\C(=O)C4(C)CCC3C4(C)C)C1=O)C2(C)C	1.85%
COc1ccc(C(=O)OCc2ccccc2CN2CCOCC2)cc1	30.3%
Cc1ccccc1C(=O)N(C(C)C)C(C)C	-12.6%
CCCCCCCCCCCCCCCCCCCCCC(C)C	-8.6%
CC1(C)CCCCC1=O	22.1%
Cc1cnc(NCCCCNc2ncc(C)c(-c3ccccc3O)n2)nc1-c1ccccc1O	-27.1%
O=C(NC(CO)C(=O)N1CCCC1C(=O)OCc1ccccc1)OCc1ccccc1 (stereo not drawn) (Cbz-Ser-Pro-OBn; configuration not given here)	23.9%
COC(=O)c1cccc(=O)o1	-79%
CSC(=Nc1ccc([N+](=O)[O-])cc1C#N)NC(=O)c1ccccc1	-15.1%
COc1ccc(CCN=C2CCC(C(=O)NCCc3ccc(OC)c(OC)c3)N2)cc1OC (stereo not given)	-1.3%
Cc1cccc(C)c1NC(=O)CCC(=O)CC(=O)C(C)C	2.55%
CC(=O)Nc1ccc(C2CC(c3ccc([N+](=O)[O-])cc3)=Nc3ccccc3S2)cc1 (stereo not given)	17.6%
Clc1cnnc2nc[nH]c12	-28.1%
CC(C)(C)C1CCC2c3c([nH]c4ncccc34)C3C(=O)N(c4ccccc4)C(=O)C3C2C1 (stereo not given)	-67.2%
COc1cccc(N2C(=O)[C@H]3[C@H]4CC(C(C)(C)C)CC[C@H]4c4c([nH]c5ccccc45)[C@H]3C2=O)c1 (stereo not given in full)	31.7%
